C2C12 statin: suppressors of statin myotoxicity in C2C12 myotubes, primary screen, cell-based, single point, plate reader; C2C12 myotubes + simvastatin, ATP luminescence, 48 h; scaled: DMSO 0, geranylgeraniol control 100; rescue of ATP level, % at 7.49 µM; hit rate 0.78% among 330,000; AID 602340, 2012;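 active = mean ATP rescue above about 67%, or every replicate alone reaching that limit, limit read from the data, passing the limit was not always enough; inconclusive = no clear call, values can overlap the other calls; inactive = mean under the limit and some replicate under it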;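 note: myotubes were challenged with 10 µM simvastatin during compound exposure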
MITF TRPM1 HTS: activators of MITF-driven TRPM1 promoter reporter, primary screen, cell-based, SK-MEL-5, luciferase, single point | hit rate 0.75% among 300,000 | SK-MEL-5 TRPM1-promoter luciferase, 24 h; % of positive control, neutral wells = 0 | activation, % at 12.5 µM;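 active = mean activation of at least 80% with every replicate also reaching 80%; inconclusive = mean reaches 80% but some replicate falls short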
esBAF inh: Bmi1 luciferase reporter increase in mESCs, primary screen, esBAF inhibitor project, mouse ES cells, Bmi1 luciferase knock-in, single point; 24 h; 100% = twice the neutral-well signal; reporter increase, % at 12.5 µM; hit rate 2% among 350,000; AID 602393, 2012; in the data active = activation above about 40%; inconclusive = no clear call, values can overlap the other calls;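 note: a rise in the Bmi1 reporter signal indicates esBAF inhibition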
EBV LMP1 NFkB: EBV LMP1-driven NF-kappaB luciferase reporter inhibitors, primary screen, cell-based, luminescence, single point; LMP1-induced NF-kappaB luciferase reporter cells; inhibition, % at 12.5 µM; hit rate 0.69% among 350,000; in the data active = inhibition above about 41%; inconclusive = no clear call, values can overlap the other calls
MITF TRPM1 inh: inhibitors of MITF-dependent TRPM1 promoter reporter, primary screen, cell-based, SK-MEL-5, single point, luciferase. hit rate 0.83% among 330,000. SK-MEL-5 TRPM1 promoter luciferase, 24 h. AID 488899, 2010. inhibition, % at 12.5 µM;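 active = mean inhibition across replicates of 60% or more, whatever share of single replicates reaches that level; inconclusive = some that reach 60%, reason not given; inactive = mean inhibition across replicates below 60%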
Wnt bcat act: Wnt/beta-catenin pathway activators, primary screen, cell-based, plate reader, single point; Wnt/beta-catenin reporter cell assay, activator; hit rate 1.2% among 300,000; activation, % at 9.35 µM; in the data active = activation above about 30%, passing the limit was not always enough; inconclusive = no clear call, values can overlap the other calls
Hits are given with their value; - = inactive; ? = inconclusive; . = not tested or not shown. Most compounds without a hit are left out; they make up all but 4% or so of the library.

SMILES | C2C12 statin | MITF TRPM1 HTS | esBAF inh | EBV LMP1 NFkB | MITF TRPM1 inh | Wnt bcat act
Cc1ccc2nc(NC(=O)c3ccccn3)sc2c1 | - | - | - | 82 | 94 | -
CSc1nsc(SCC(=O)Nc2ccc3c(c2)OCCO3)n1 | - | - | 43 | - | - | -
CCOC(=O)c1cnc(Nc2nc3ccccc3o2)nc1C | - | - | - | 64.9 | - | -
C[C@H](CO)N1C[C@H](C)[C@H](CN(C)C(=O)Nc2cccc(F)c2)Oc2cc(/C=C/c3ccccc3)ccc2S1(=O)=O | - | . | - | . | . | .
O=C(NC1CCCCCC1)C1c2ccccc2C(=O)N1CCCN1CCOCC1 (stereo unspecified) | . | - | . | - | - | -
CCC(C)[C@H](N)c1cn([C@@H](Cc2cc3ccccc3[nH]2)C(=O)N2CCNCC2)nn1 (stereo partly specified) | - | - | - | - | - | 45
COc1ccc(S(=O)(=O)NNC(=O)c2sccc2-n2cccc2)cc1 | 96.1 | - | - | - | - | -
C[C@@H]1CCCCO[C@@H](CN(C)C(=O)C2CCCCC2)[C@@H](C)CN([C@H](C)CO)C(=O)c2cc(NC(=O)CCCCCC(=O)Nc3ccccc3N)ccc2O1 | . | . | - | . | . | .
CCOc1ccc(/C=C2/SC(=S)N(CCC(=O)Nc3ccc(C(=O)O)cc3)C2=O)cc1 | - | - | - | - | - | -
N#Cc1cnn(-c2ccccc2)c1NC(=O)CN1CCOCC1 | - | . | - | . | . | -
Nc1nc2ccccc2n1/N=C/c1cccnc1 | . | - | . | - | - | .
CCSc1nnc(-c2cccnc2)n1-c1ccc(Cl)c(C)c1 | 111 | - | - | - | - | -
C[C@@H]1CN([C@@H](C)CO)S(=O)(=O)c2ccc(-c3ccncc3)cc2O[C@@H]1CN(C)Cc1ccncc1 | - | . | - | . | . | .
CC(C)(C)c1cc(-c2n[nH]c(=S)n2-c2ccccc2F)n[nH]1 | - | . | - | - | - | 34.0
Cc1cc(C(=O)NN=C2CC(=O)CC(C)(C)C2)c(C)o1 | - | - | - | - | - | -
CCOc1ccc(C(C(=O)NCC2CCCO2)N(C(=O)c2snc(C(N)=O)c2N)c2ccccc2F)cc1 (stereo unspecified) | - | - | - | - | - | -
O=C(CCOc1ccccc1)N1CCN(c2ccc(O)cc2)CC1 | - | - | - | - | - | 50
O=c1cc(-c2ccccc2Cl)oc2cc(O)cc(O)c12 | - | - | 57.5 | - | - | -
C[C@@H]1CN([C@@H](C)CO)C(=O)c2cc(NC(=O)Nc3ccc(C(F)(F)F)cc3)ccc2O[C@@H]1CN(C)Cc1ccc(C(=O)Nc2ccccc2N)cc1 | 72 | . | - | . | . | .
NC(=O)C1(Nc2ccc(Cl)cc2)CCCC1 | - | - | - | - | - | -
Cn1cc([N+](=O)[O-])c(C(=O)Nc2nc(-c3ccc(Cl)cc3)cs2)n1 | . | - | - | - | 83 | -
Cc1ccc2nc(NC(=O)CNS(=O)(=O)c3ccc(Br)s3)sc2c1 | - | - | - | - | - | .
CCCC(=O)c1cc(F)c(N2CCN(CCC#N)CC2)cc1C | . | . | - | - | - | -
CC(=O)C[C@H]1c2cc(C(F)(F)F)ccc2S(=O)(=O)N1C1CCCC1 | - | - | - | - | - | -
C/C(=N\NC(=O)c1cccc(F)c1)c1ccc(NC(=O)Cc2ccccc2)cc1 | . | - | . | - | - | -
SMILES | C2C12 statin | MITF TRPM1 HTS | esBAF inh | EBV LMP1 NFkB | MITF TRPM1 inh | Wnt bcat act
CNc1cncc(-c2ccoc2)n1 | - | . | - | . | . | -
N/C(=N\OC(=O)C1CCCCC1)c1cccc(Br)c1 | - | 108 | 45 | - | - | .
Cc1nn(-c2ccccc2)c2sc(C(=O)N3CCc4ccccc4C3)cc12 | - | - | - | - | - | -
CC(=O)Nc1nc(-c2ccccc2)nc(C)c1C(C)=O | - | - | - | - | - | .
CC(C)(C)CC(=O)Nc1nnc(C(F)(F)F)s1 | . | - | - | - | - | -
CC=Cc1ccc2n(c1=O)C[C@@H]1[C@@H](CO)[C@H](C(=O)NC3Cc4ccccc4C3)N(CC)[C@H]21 (mixture of isomers) | - | . | - | . | . | .
CC(=O)Nc1cccc(-c2nc3ccc(NC(C)=O)cc3s2)c1 | - | 90 | 54 | - | - | ?
Cc1ccc(C(=O)N/C(=C\c2ccc(-c3ccc(Br)cc3)o2)C(=O)NCCCN(C)C)cc1 | . | - | . | - | 107 | -
Cc1ccc(NC(=O)Cn2c(=O)n(CCCC(=O)NCc3ccco3)c(=O)c3ccccc32)cc1 | - | - | - | - | - | .
COc1ccc(CN(C(=O)c2nsc(Cl)c2Cl)C(C(=O)NC2CCCC2)c2ccc(C)cc2)cc1 (stereo unspecified) | . | - | . | 53.7 | - | -
Cc1ccnc2nc(C(=O)NC3CCCc4ccccc43)nn12 (stereo unspecified) | . | - | . | - | - | -
COc1cc(CNn2c(C)n[nH]c2=S)cc(Cl)c1OCC(=O)NC(C)(C)C | - | . | - | - | - | -
COC(=O)[C@@H](NC(=O)NCCC1=CCCCC1)C(C)C | - | - | - | - | - | 65
Cc1nn(-c2ccccc2)c2sc(C(=O)N3CCCCC3)cc12 | ? | - | 45 | - | - | -
COc1cccc(/C=N/NC(=O)C(=O)N/N=C/c2cccc(OC)c2O)c1O | . | - | . | - | - | -
O=C(N/N=C/c1cc(Br)ccc1O)c1ccccc1Cl | - | - | - | 51 | - | -
C[C@H]1CN([C@@H](C)CO)C(=O)c2cc(/C=C/c3ccccc3)cnc2O[C@@H]1CN(C)Cc1ccc2c(c1)OCO2 | - | . | - | . | . | .
CCn1c2ccccc2c2cc(/C=N/NC(=O)c3ccccc3)ccc21 | - | - | - | 78.8 | - | .
COc1ccc(OC)c(N/C(C)=C/C(=O)c2ccccc2)c1 | . | - | . | - | - | .
Cn1c2ccccc2c(=O)c2ccc(NCCc3cccs3)cc21 | - | 94.6 | ? | - | - | ?
CC(/C=N/NC(=O)c1cccs1)=C\c1ccco1 | - | - | 98 | - | - | 39
COc1ccc(N(C)C(=O)CCC(=O)Nc2ccc3nc(N4CCOCC4)cc(C)c3c2)c(OC)c1 | - | - | - | - | - | .
Cc1ccc(OC(=O)COc2ccccc2)c(-n2nc3ccccc3n2)c1 | . | - | . | - | - | 55
Fc1cccc(CCN2CCNC[C@@H]2Cc2ccccc2)c1 | - | - | - | - | - | -
O=C(Nc1cccc(F)c1)C1CCCN(c2cnccn2)C1 (stereo unspecified) | - | - | - | - | - | -
Nc1nc(SCc2c(F)cccc2Cl)[nH]c(=O)c1-c1ccccc1 | - | - | - | - | - | .
CCOC(=O)c1ccc(N/C=C/C(=O)C(C)(C)C)cc1 | . | - | . | - | - | 78
